From PubChem BioAssay (NCATS)
Unmarked numbers belong to inactive results. Inconclusive results are not listed. Entries that show only a call come without a potency. Activity calls are given as the source filed them. Calls come from the whole dose curve; as a rule, active = well fitted curve in the direction sought with a large enough effect; inconclusive = small, poorly fitted or top-dose-only effect, or another doubt; inactive = no such curve, though single readings can be large; an effect the other way counts as inactive or inconclusive. *1 amine or outer side, *2 acyl side, *3 side chain or, on linkers, in order; H or OH if unused. Where a SMILES comes first, the peptide text is derived from it. [ ]: non-standard residue; d: D form. The star is where a group is joined. ξ: configuration not given here. X9 = CCC(C)(N*)C(=O)C1CC[C@@H](C(=O)N[C@@H](Cc2ccccc2)C(=O)NCC(=O)O)N1; X8 = O=C([C@@H]1CC(O)CN1[*:1])[*:2]; aIle = CC[C@@H](C)[C@H](N)C(=O)O; Thr(3ξ) = CC(O)[C@H](N)C(=O)O; ξIva = CCC(C)(N)C(=O)O; Aib = CC(C)(N)C(=O)O

Legend:
[1] = molecular target: Glutathione peroxidase 1 (Homo sapiens) (UniProt P07203); assay: Primary qHTS Assay for Inhibitors of Recombinant Selenoprotein Glutathione Peroxidase 1 (GPX1) (AID 1845191); note: nearly all actives have a fitted effect of over 65% in size
Procedure, shortened: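 10 nM GPX1 + cpd, 30 min RT; start w/ 1 mM GSH, 0.5 mM cumene hydroperoxide, 0.5 mM NADPH, 100 nM GR, 0.01% BSA; buffer 50 mM Tris-HCl pH 7.5, 2 mM EDTA, 150 mM NaCl; Fl 340/450, 0 & 15 min.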

[2] = molecular target: Phospholipid hydroperoxide glutathione peroxidase GPX4 (Homo sapiens) (UniProt P36969); assay: Primary qHTS Assay for Inhibitors of Recombinant Selenoprotein Glutathione Peroxidase 4 (GPX4) (AID 1845192); note: nearly all actives have a fitted effect of over 65% in size; for activity change, negative = inhibition: series mostly up to about 50 µM
Procedure, shortened: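 NADPH consumption, followed by fluorescence at 340/450 nm between 0 and 15 min, reports GPX4 activity via coupled glutathione reductase (100 nM). Enzyme 200 nM was pre-exposed to compound 30 min; 0.5 mM cumene hydroperoxide and 1 mM GSH served as substrates.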

[3] = molecular target: Luciferin 4-monooxygenase (Photinus pyralis) (UniProt P08659); assay: Primary firefly luciferase (FLuc) qHTS assay for identification of artifact compounds. (AID 1845220); note: nearly all actives have a fitted effect of over 60% in size; for activity change, negative = inhibition: series mostly up to about 54 µM
Procedure, shortened: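 FLuc 10 nM; luciferin 10 uM; ATP 10 uM; Tris-acetate pH 7.6, Mg-acetate 10 mM; 15 min RT preincubation; 5 min reaction; luminescence.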

[4] = Primary fluorescence-based thiol-reactive (MSTI) qHTS assay for identification of artifact compounds. (AID 1845221); note: nearly all actives have a fitted effect of over 65% in size; note: potency is the fitted concentration of half-maximal effect;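 for activity change, negative = thiol reactive: series mostly up to about 54 µM; thiol-reactive compounds lower the probe fluorescence signal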
Procedure, shortened: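 qHTS titration of compound; 4 uM MSTI, PBS pH 7.4, 2% DMSO; 1 h RT, dark; fluorescence 525/598 nm; normalized to Acetyl-MSTI and MSTI; 4-parameter Hill fit.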

[5] = test system: Nanoluciferase (engineered Oplophorus gracilirostris luciferase); assay: Primary Nanoluciferase (NLuc) qHTS assay for identification of artifact compounds. (AID 1845222);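 note: NLuc secreted into diluted conditioned medium of S16 cells; series mostly up to about 54 µM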
Procedure, shortened: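 NLuc from S16 cell medium (1:55) plus test compounds, 15 min, room temperature. Luminescence after Nano-Glo (1:100) addition, 5 min.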

[6] = Primary redox qHTS assay for identification of artifact compounds. (AID 1845223)
Procedure, shortened: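 Amplex Red (25 uM) and HRP (250 mU/mL) in HBSS, with compounds for 15 min, then 250 uM DTT for 30 min, room temperature, dark. Fluorescence 525/598 nm read; normalized to DMSO and 10 uM DA3003; Hill fit.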

Glutathione peroxidase 1 (Homo sapiens), sequence (P07203 whole entry, looked up): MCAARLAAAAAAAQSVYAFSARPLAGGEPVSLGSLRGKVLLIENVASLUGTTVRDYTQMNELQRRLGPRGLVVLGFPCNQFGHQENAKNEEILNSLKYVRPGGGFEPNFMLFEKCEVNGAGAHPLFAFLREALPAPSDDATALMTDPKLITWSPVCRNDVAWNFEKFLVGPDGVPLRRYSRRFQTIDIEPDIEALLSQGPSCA
Phospholipid hydroperoxide glutathione peroxidase GPX4 (Homo sapiens), sequence (P36969 whole entry, looked up): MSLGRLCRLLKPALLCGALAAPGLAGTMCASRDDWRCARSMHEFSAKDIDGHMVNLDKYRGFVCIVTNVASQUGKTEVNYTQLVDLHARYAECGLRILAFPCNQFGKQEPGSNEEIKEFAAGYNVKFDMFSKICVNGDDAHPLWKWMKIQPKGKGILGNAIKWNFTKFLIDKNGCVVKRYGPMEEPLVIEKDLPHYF

CC[C@@H]1C(=O)O[C@]23C=C[C@@H]4C(C(=O)OC)=CO[C@H](O[C@@H]12)[C@@H]43
Potency [1]: inactive | Potency [2]: inactive | Potency [3]: inactive | Potency [4]: 10.6 µM (active) | Potency [5]: inactive | Potency [6]: inactive

CC1(C)COC(=O)[C@@H]1O[C@@H]1O[C@H](CO)[C@@H](O)[C@H](O)[C@H]1O
Potency [1]: inactive | Potency [2]: inactive | Potency [3]: inactive | Potency [4]: inactive | Potency [5]: inactive | Potency [6]: inactive

O=C(OCC1OC(Oc2ccc(O)cc2COC(=O)C2(O)C(O)CCC(=O)C2OC(=O)C2C=CCC2)C(OC(=O)C2C=CCC2)C(O)C1O)C1C=CCC1 (centres undefined)
Potency [1]: inactive | Potency [2]: inactive | Potency [3]: inactive | Potency [4]: inactive | Potency [5]: inactive | Potency [6]: inactive

CC1=C2C(=O)C=C(CO[C@@H]3O[C@H](CO)[C@@H](O)[C@H](O)[C@H]3O)[C@@H]2[C@H]2OC(=O)[C@H](C)[C@@H]2[C@@H](O)C1
Potency [1]: inactive | Potency [2]: inactive | Potency [3]: inactive | Potency [4]: inactive | Potency [5]: inactive | Potency [6]: inactive

O=C(NC1CCN(CC(F)(F)F)CC1)c1ccc(-c2cccc(F)c2)nc1
Potency [1]: inactive | Potency [2]: inactive | Potency [3]: inactive | Potency [4]: inactive | Potency [5]: inactive | Potency [6]: inactive

CC(C)(O)C1CC=C(C(=O)OC[C@H]2O[C@@H](Oc3cc(C(=O)O)cc(O)c3O)[C@H](O)[C@@H](O)[C@@H]2O)CC1 (some centres undefined)
Potency [1]: inactive | Potency [2]: inactive | Potency [3]: inactive | Potency [4]: 5.19 µM (active) | Potency [5]: inactive | Potency [6]: inactive

CC(CNS(=O)(=O)C(C)C)c1ccc(-c2ccc(C#N)cc2)cc1 (centres undefined)
Potency [1]: inactive | Potency [2]: inactive | Potency [3]: inactive | Potency [4]: inactive | Potency [5]: inactive | Potency [6]: inactive

COC(=O)[C@H](Cc1cccc(C(=N)N)c1)[C@@H](C)NC(=O)c1ccc(-c2cc[n+]([O-])cc2)cc1
Potency [1]: inactive | Potency [2]: inactive | Potency [3]: inactive | Potency [4]: inactive | Potency [5]: inactive | Potency [6]: inactive

C[C@@H]1O[C@@H](OC2C(CO)OC(OCC3OC(OC(=O)[C@]45CCC(C)(C)CC4C4=CCC6[C@@]7(C)CC[C@@H](O)[C@](C)(C(=O)O)C7CC[C@@]6(C)[C@]4(C)CC5)C(O)C(O)C3O)C(O)C2O)[C@H](O)[C@H](O)[C@H]1O (some centres undefined)
Potency [1]: inactive | Potency [2]: inactive | activity change, negative = inhibition [3]: -1.59% [at 11.6 µM] | activity change, negative = thiol reactive [4]: 268% [at 11.5 µM] | activity, negative = inhibition [5]: 3.23% [at 11.6 µM] | redox activity (% of DA3003) [6]: 10.6% [at 11.5 µM]

C=C1[C@H]2CCC3[C@]4(C)CCC[C@@](C)(C(=O)O)C4CC[C@]3(C2)[C@H]1OC(C)=O (some centres undefined)
Potency [1]: inactive | Potency [2]: inactive | Potency [3]: inactive | Potency [4]: inactive | Potency [5]: inactive | Potency [6]: inactive

CCCN1CCC[C@@H](c2cccc(S(C)(=O)=O)c2)C1
Potency [1]: inactive | Potency [2]: inactive | Potency [3]: inactive | Potency [4]: inactive | Potency [5]: inactive | Potency [6]: inactive

CC[C@@H](C)[C@H](NC(=O)C(C)(C)NC(=O)[C@H](CCC(N)=O)NC(=O)C(C)(CC)NC(=O)[C@H](Cc1c[nH]c2ccccc12)NC(C)=O)C(=O)N[C@H](C(=O)NC(C)(C)C(=O)N[C@@H](CC(C)C)C(=O)NC(C)(C)C(=O)N1CCC[C@H]1C(=O)N[C@@H](CCC(N)=O)C(=O)NC(C)(C)C(=O)N1CC(O)C[C@H]1C(=O)NC(C)(CC)C(=O)C1CC[C@@H](C(=O)N[C@@H](Cc2ccccc2)C(=O)NCC(=O)O)N1)C(C)O (some centres undefined) (Ac-W[ξIva]Q[Aib][aIle][Thr(3ξ)][Aib]L[Aib]PQ[Aib][X8]-X9)
Potency [1]: inactive | Potency [2]: inactive | activity change, negative = inhibition [3]: -13.1% [at 6.45 µM] | activity change, negative = thiol reactive [4]: -2.24% [at 6.41 µM] | activity, negative = inhibition [5]: -3.07% [at 6.45 µM] | redox activity (% of DA3003) [6]: 8.28% [at 6.41 µM]

N#Cc1cccc(-c2c[nH]c3ncnc(N4CCOCC4)c23)c1
Potency [1]: inactive | Potency [2]: inactive | Potency [3]: inactive | Potency [4]: inactive | Potency [5]: inactive | Potency [6]: inactive

CNC(C)C(=O)NC(C(=O)N1CCCC1C(=O)Nc1cccc2ncccc12)C(C)C (centres undefined)
Potency [1]: inactive | Potency [2]: inactive | Potency [3]: inactive | Potency [4]: inactive | Potency [5]: inactive | Potency [6]: inactive

CC(C)C1(O)NC(=O)C(CC2(O)c3ccccc3N3C(=O)C(C)(C)NC32)n2c1nc1ccccc1c2=O (centres undefined)
Potency [1]: inactive | Potency [2]: inactive | Potency [3]: inactive | Potency [4]: inactive | Potency [5]: inactive | Potency [6]: inactive

COc1c(C)c(OCC=C(C)C)cc2c1CNC2=O
Potency [1]: inactive | Potency [2]: inactive | Potency [3]: inactive | Potency [4]: inactive | Potency [5]: inactive | Potency [6]: inactive

CC1(C)CC[C@]2(C(=O)O[C@@H]3O[C@H](CO)[C@@H](O)[C@H](O)[C@H]3O)CC[C@]3(C)C(=CCC4[C@@]5(C)C[C@@H](O)[C@H](O)[C@@](C)(CO)C5[C@H](O)C[C@]43C)C2C1 (some centres undefined)
Potency [1]: inactive | Potency [2]: inactive | Potency [3]: inactive | Potency [4]: inactive | Potency [5]: inactive | Potency [6]: inactive

CC1CCC2(C)CCC3(C)C(=CCC4C5(C)CCC(O)C(C)(C(=O)O)C5CCC43C)C2C1C (centres undefined)
Potency [1]: inactive | Potency [2]: inactive | Potency [3]: inactive | Potency [4]: inactive | Potency [5]: inactive | Potency [6]: inactive

COC(=O)C1=CO[C@@H](O[C@@H]2O[C@H](CO)[C@@H](O)[C@H](O)[C@H]2O)[C@@H]2C(C)CC(=O)[C@]12O (some centres undefined)
Potency [1]: inactive | Potency [2]: inactive | Potency [3]: inactive | Potency [4]: inactive | Potency [5]: inactive | Potency [6]: inactive
